{"source": "PubChem BioAssay AID651812", "about": "(National Center for Advancing Translational Sciences (NCATS), 2012)", "note": "Hit rate of the full screen: of about 2,100 compounds, about 650 (31%) were called active. Not shown: some 16% with an inconclusive outcome. The call rests on the fitted dose curve; in most records, active means well fitted inhibition curve with a large enough effect; inconclusive means small, poorly fitted or top-dose-only effect; inactive means flat fitted curve, though single readings scatter. The list shows a part of the results. Entries that show only a call come without a potency. Potency means the concentration at half of the fitted maximal effect.", "data": [{"experiment": "qHTS for inhibitors of Vif-A3G interactions: Cherry picks; further: nearly all actives have a fitted effect of over 80% in size", "settings": "HeLa A3G-eYFP + Vif (tagged APOBEC3G with the HIV-1 protein that degrades it), 24 h; Potency: eYFP fluorescence increase; series mostly up to 36.9 µM", "how_it_was_run": "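Cherry-picked compounds tested at several concentrations on A3G-eYFP/Vif HeLa cells for 24 hours; loss of Vif-driven degradation read as eYFP fluorescence by cytometric plate imaging, 488 nm excitation, 500-530 nm emission.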", "values": [{"smiles": "COc1ccc(-c2cnc3c(NC=O)cc(-c4ccoc4)cn23)cc1OC", "Potency": "inactive"}, {"smiles": "Cc1cc(C(F)(F)F)c(C#N)c(SCC(=O)Nc2nc3ccccc3s2)n1", "Potency": "18.4 µM (active)"}, {"smiles": "Cc1cc(N2CCN(Cc3cn(C)nc3-c3ccccc3F)CC2)cc(C)n1", "Potency": "inactive"}, {"smiles": "O=C1Nc2ccc(Br)cc2C12NNc1ccccc1O2", "note": "(configuration not stated)", "Potency": "17.7 µM (active)"}, {"smiles": "CN(C)c1ccc(/C=C/c2cc[n+](C)cc2)cc1", "Potency": "15.8 µM (active)"}, {"smiles": "Cc1ccc(C)c(N2CCN(C(=O)c3cccn4c(=O)c5sccc5nc34)CC2)c1", "Potency": "inactive"}, {"smiles": "Cc1cc2c(cc(C(=O)OCC(=O)NCc3cccs3)n2C(C)C)o1", "Potency": "inactive"}, {"smiles": "CC(C)CN(CC(C)C)S(=O)(=O)c1ccc(C(=O)Nc2sc3c(c2C(N)=O)CCN(C(C)C)C3)cc1", "Potency": "18.4 µM (active)"}, {"smiles": "COc1ccc(NC(=O)C2(C)Cc3c(-c4cccc(NC(C)=O)c4)ccnc3O2)cc1", "note": "(configuration not stated)", "Potency": "inactive"}, {"smiles": "COc1ccc2[nH]c3c(c2c1)CCNC3c1ccc([N+](=O)[O-])o1", "note": "(configuration not stated)", "Potency": "18.4 µM (active)"}, {"smiles": "Nc1nc(SCc2ccc(Cl)cc2Cl)nc2nc3c(cc12)CCCC3", "Potency": "23.1 µM (active)"}, {"smiles": "COc1cc(/C=C(\\C#N)c2nc3ccc(C)cc3[nH]2)ccc1OC(C)C", "Potency": "20.6 µM (active)"}, {"smiles": "O=C1CCCN1c1ccc(S(=O)(=O)Nc2ccc3c(c2)OCCO3)cc1", "Potency": "inactive"}, {"smiles": "COc1ccc(C(=O)N/N=C/c2cc(Br)ccc2O)cc1OC", "Potency": "inactive"}, {"smiles": "Cc1onc(-c2c(F)cccc2Cl)c1C(=O)O/N=C(\\N)c1ccc([N+](=O)[O-])o1", "Potency": "inactive"}, {"smiles": "COc1ccc(C(=O)/C=C2/c3ccccc3CC(C)(C)N2C)cc1", "Potency": "inactive"}, {"smiles": "O=C(NCc1ccccc1)C1Cc2c(-c3ccc(Cl)cc3)ccnc2O1", "note": "(configuration not stated)", "Potency": "inactive"}, {"smiles": "Cc1cc2nc3c(=O)n(Cc4ccccc4)c(=O)[nH]c3nc2cc1N", "Potency": "6.27 µM (active)"}, {"smiles": "CCOc1ccc(S(=O)(=O)N(CC(=O)N/N=C/c2ccc(-c3ccc([N+](=O)[O-])cc3)o2)c2ccccc2)cc1", "Potency": "inactive"}, {"smiles": "Nc1c(C(=O)N/N=C/c2ccccc2Cl)oc2nc(-c3ccccc3)cc(-c3ccco3)c12", "Potency": "5.8 µM (active)"}, {"smiles": "COc1ccc(-c2cc(NC=O)c3ncc(-c4ccc(C(C)=O)cc4)n3c2)cc1OC", "Potency": "inactive"}, {"smiles": "COc1cccc(C(=O)Nc2ncc3c(n2)CC(c2ccc(OC)cc2OC)CC3=O)c1", "note": "(configuration not stated)", "Potency": "inactive"}, {"smiles": "CCOc1ccc(S(=O)(=O)Nc2cc3c(C(=O)OC)c(COC)oc3c3ccccc23)cc1", "Potency": "inactive"}, {"smiles": "O=[N+]([O-])/C=C\\c1ccc(N2CCCC2)c(F)c1", "Potency": "inactive"}, {"smiles": "CC1(C(=O)NCc2ccc(F)c(F)c2)Cc2c(-c3cccc(C(N)=O)c3)ccnc2O1", "note": "(configuration not stated)", "Potency": "inactive"}, {"smiles": "O=C(NN(c1ccccc1)c1ccccc1)c1ccc([N+](=O)[O-])o1", "Potency": "inactive"}, {"smiles": "CCN(CC)c1ccc(/C=C/c2ccccn2)cc1", "Potency": "14.6 µM (active)"}, {"smiles": "COc1ccc(S(=O)(=O)Nc2cccc3ccccc23)cc1", "Potency": "inactive"}, {"smiles": "CC(=O)Nc1ccc(-c2ccnc3c2CC(C(=O)NCc2ccccc2)O3)cc1", "note": "(configuration not stated)", "Potency": "inactive"}, {"smiles": "COCCNC(=S)NN=C1CCCCCC1", "Potency": "inactive"}, {"smiles": "c1ccc(-c2cccc(-c3ccccn3)n2)nc1", "Potency": "inactive"}, {"smiles": "COc1ccc(C2=NOC(C(=O)NCc3cccs3)C2)cc1OC", "note": "(configuration not stated)", "Potency": "inactive"}, {"smiles": "COc1ccc(CNCC(=O)Nc2ccccc2-n2cccc2)cc1", "Potency": "inactive"}, {"smiles": "CCOC(=O)c1cccc(NC(=O)N2CC=C(c3c[nH]c4ccccc34)CC2)c1", "Potency": "inactive"}, {"smiles": "Cc1ccc2[nH]cc(/C=C/c3cc[n+](C)cc3)c2c1", "Potency": "4.44 µM (active)"}, {"smiles": "N#CC1=C(S)N(c2ccc(F)cc2)C2(CCCCC2)NC1=O", "Potency": "inactive"}, {"smiles": "CN1/C(=C\\C=C(/C#N)C(=O)Nc2ccc(Cl)cc2)C(C)(C)c2ccccc21", "Potency": "4.98 µM (active)"}, {"smiles": "CCOC(=O)c1c(-c2ccc(OC)cc2)csc1/N=C/C1C(=O)CCCC1=O", "Potency": "inactive"}, {"smiles": "O=C(CSc1nc2ccccc2s1)c1cc2ccccc2o1", "Potency": "inactive"}, {"smiles": "O=c1[nH]c(-c2cccnc2)nc2sc(-c3ccccc3)cc12", "Potency": "inactive"}, {"smiles": "O=C(NCc1ccco1)c1cccc2c1C(=O)c1ccc(N3CCC(Cc4ccccc4)CC3)cc1S2(=O)=O", "Potency": "18.4 µM (active)"}, {"smiles": "CC(=O)N1CCc2nc3sc(C(=O)c4ccc(F)cc4)c(N)c3c(C(F)(F)F)c2C1", "Potency": "18.4 µM (active)"}, {"smiles": "Cc1cccc(CS(=O)(=O)c2ncc(Cl)c(C(=O)Nc3c(C)cccc3C)n2)c1", "Potency": "inactive"}, {"smiles": "CCOC(=O)c1cnc(-n2nc(C)cc2C)nc1NNc1cc(C)nc(-c2ccccc2)n1", "Potency": "inactive"}, {"smiles": "Cc1ccc(-c2csc(NC3OC(=O)c4ccccc43)n2)cc1", "note": "(configuration not stated)", "Potency": "inactive"}, {"smiles": "Cc1ccc2ccc3c(c2n1)NS(=O)(=O)c1ccc(C(F)(F)F)cc1-3", "Potency": "inactive"}, {"smiles": "C/C(=N\\NC(=S)NCc1ccccc1)c1cccs1", "Potency": "inactive"}, {"smiles": "COc1ccc2nc(SCC(C)=O)c(C#N)cc2c1", "Potency": "3.26 µM (active)"}, {"smiles": "CCOC(=O)N1CCN(C(=O)c2[nH]c(C(F)(F)F)nc2-c2ccccc2)CC1", "Potency": "inactive"}, {"smiles": "Cc1ccc(-n2c(O)c(/C=C3/C(c4ccccc4)=Nc4ccccc43)c(=O)[nH]c2=O)cc1", "Potency": "inactive"}, {"smiles": "CCCCOc1nc2ccccc2nc1NS(=O)(=O)c1ccc(F)cc1", "Potency": "inactive"}, {"smiles": "COc1ccc(-n2nnnc2S(=O)(=O)Cc2ccc(C(=O)O)cc2)cc1", "Potency": "inactive"}, {"smiles": "CCN1C/C(=C/c2cccc([N+](=O)[O-])c2)C(=O)/C(=C/c2cccc([N+](=O)[O-])c2)C1", "Potency": "inactive"}, {"smiles": "Cc1cccc(C)c1OCC(=O)N/N=C/c1ccc2c(c1)OCO2", "Potency": "inactive"}, {"smiles": "O=C(O)c1ccccc1N/N=C/c1c(Sc2nnnn2-c2ccccc2)nc2ccccn2c1=O", "Potency": "3.53 µM (active)"}, {"smiles": "CSc1nsc(/C=C/Nc2ccc(O)cc2C)c1C#N", "Potency": "20.6 µM (active)"}, {"smiles": "CCc1ccc2c(c1)NC(=O)C2(C)Cc1ccccc1Cl", "note": "(configuration not stated)", "Potency": "inactive"}, {"smiles": "COc1ccc(-c2[nH]ncc2N=Nc2ccccc2)cc1", "Potency": "inactive"}, {"smiles": "Fc1ccc2nc3[nH]c4ccccc4c3nc2c1", "Potency": "1.4 µM (active)"}, {"smiles": "CCN(CC)c1ccc(/C=C/C2=C3C=CC=CC3NC=C2)cc1", "note": "(configuration not stated)", "Potency": "18.4 µM (active)"}, {"smiles": "CCOC(=O)N1CCN(C(=O)c2cc(-c3ccc(OCC)cc3)nc3ccccc23)CC1", "Potency": "inactive"}, {"smiles": "CC(NC(=O)c1ccc(Nc2nc3ccccc3n3nnnc23)cc1)c1ccccc1", "note": "(configuration not stated)", "Potency": "18.4 µM (active)"}, {"smiles": "N#C/C(=C\\c1ccc(N2CCOCC2)o1)C(=O)NC1CCCCC1", "Potency": "15.8 µM (active)"}, {"smiles": "Cc1ccc(S(=O)(=O)CCSc2nc(C)cc(C(F)(F)F)c2C#N)cc1", "Potency": "14 µM (active)"}, {"smiles": "Cc1ccc(C)c(Cn2c(=O)n(CCCC(=O)NCc3ccco3)c(=O)c3sccc32)c1", "Potency": "inactive"}, {"smiles": "Cc1cc(/C=C2\\SC(=S)N(C)C2=O)c(C)n1-c1ccccc1O", "Potency": "23.1 µM (active)"}, {"smiles": "COc1cccc(NC(=O)c2sc3nc(C)c(C(=O)Nc4ccc(C)cc4C)c(-c4ccco4)c3c2N)c1", "Potency": "inactive"}, {"smiles": "COc1ccc(C(=O)Nc2ccc3c(c2)N(C)C(=O)c2ccccc2S3)cc1OC", "Potency": "inactive"}, {"smiles": "CN1CCN(c2ccc([N+](=O)[O-])cc2C(=O)c2ccc(Br)cc2)CC1", "Potency": "inactive"}, {"smiles": "CCN(CC)c1ccc(/C=N/N=C(N)N)c(O)c1", "Potency": "inactive"}, {"smiles": "Nc1c(C(=O)Nc2ccc(S(=O)(=O)N3CCCC3)cc2)sc2nc3ccc(OC(F)(F)F)cc3cc12", "Potency": "20.6 µM (active)"}, {"smiles": "N#Cc1c(-c2ccc(F)cc2)c(-c2ccc(F)cc2)nn(CCO)c1=O", "Potency": "12.5 µM (active)"}, {"smiles": "CCN(CC)c1ccc(NC(=O)c2ccc(=O)[nH]c2)cc1S(=O)(=O)Nc1ccc(OC)cc1", "Potency": "inactive"}, {"smiles": "COc1ccc2nc3ccccc3nc2c1NC(=O)c1ccc(Cl)cc1", "Potency": "20.6 µM (active)"}, {"smiles": "O=C(/C=C/c1ccccc1)Nc1ncn[nH]1", "Potency": "inactive"}, {"smiles": "N#C/C(N=Nc1ccccc1O)=N\\Nc1ccccc1O", "Potency": "14.6 µM (active)"}, {"smiles": "CC(C)NC(=S)N/N=C1\\CCCCc2ccccc21", "Potency": "inactive"}, {"smiles": "CCN(CC)C(=O)c1ccc(/C=C/c2c[nH]c3ccccc23)[n+](C)c1", "Potency": "18.4 µM (active)"}, {"smiles": "C=CCNc1nc(-c2ccccc2)c(C(=O)OCC)cc1C#N", "Potency": "inactive"}, {"smiles": "COc1cc2c(cc1OC)CN(C(=O)c1cc(=O)c3ccccc3o1)CC2", "Potency": "inactive"}, {"smiles": "CCn1c2ccccc2c2c3ncc4cccn4c3ccc21", "Potency": "23.1 µM (active)"}, {"smiles": "COc1ccc(NC(=O)c2cc(-c3ccccc3OC)on2)cc1", "Potency": "inactive"}, {"smiles": "Cc1ccc(CNC(=O)c2ccc3c(c2)NC(=O)C(CS(=O)(=O)Cc2cccc(C)c2)N3)cc1", "note": "(configuration not stated)", "Potency": "20.6 µM (active)"}, {"smiles": "CCCN1C(=O)S/C(=C\\c2ccc(N3CCOCC3)o2)C1=O", "Potency": "4.44 µM (active)"}, {"smiles": "CN1/C(=C\\C=C2/SC(=S)N(CC(=O)O)C2=O)C(C)(C)c2ccccc21", "Potency": "1.3 µM (active)"}, {"smiles": "O=C(NC(=S)N1CCN(C2CCCCC2)CC1)c1ccccc1", "Potency": "inactive"}, {"smiles": "C/C(=N\\NC(N)=S)C12CC3CC(CC(C3)C1)C2", "Potency": "inactive"}, {"smiles": "COc1cccc(Cn2c(-c3nonc3N)nc3ccccc32)c1", "Potency": "inactive"}, {"smiles": "C=CCOc1ccc2nc(NC(=O)OC)[nH]c2c1", "Potency": "inactive"}, {"smiles": "Cc1ccc(-c2nc3sc(C#N)c(N)n3c(=O)c2C#N)cc1", "Potency": "18.4 µM (active)"}, {"smiles": "C=CCn1cc(/C=C/c2cc[n+](C)cc2)c2ccccc21", "Potency": "7.04 µM (active)"}, {"smiles": "COc1ccc(CCNC(=O)CC2(CC3=NS(=O)(=O)c4ccccc4N3)CCCC2)cc1OC", "Potency": "inactive"}, {"smiles": "CCN1CCc2c(sc(NC(=O)c3ccc(S(=O)(=O)N(CC)c4ccccc4)cc3)c2C(N)=O)C1", "Potency": "17.7 µM (active)"}, {"smiles": "O=[N+]([O-])c1ccc(N/N=C\\c2cccn2-c2ccccc2)nc1", "Potency": "inactive"}, {"smiles": "CC(=O)Nc1ccc(C2=CC(=O)C[C@H](c3ccc(Cl)cc3)C2)cc1", "Potency": "18.4 µM (active)"}, {"smiles": "CC(=O)Nc1cccc(-c2ccnc3c2CC(C(=O)NCc2cccs2)O3)c1", "note": "(configuration not stated)", "Potency": "inactive"}, {"smiles": "COc1ccc(-c2coc3cc4oc(=O)cc(-c5ccccc5)c4cc23)cc1F", "Potency": "inactive"}, {"smiles": "COc1ccc2nc3sc(C(=O)Nc4cc(Cl)c(OC)cc4OC)cc3cc2c1", "Potency": "inactive"}, {"smiles": "COc1ccc(Nc2nc(C)nc3sc4c(c23)CCC4)cc1O", "Potency": "inactive"}, {"smiles": "CCN(CC)c1ccc2c(c1)oc(=O)c1c(Cl)cc(=O)oc12", "Potency": "23.1 µM (active)"}, {"smiles": "Cc1ccc(-c2cc(C(=O)N/N=C/c3c[nH]c4ccccc34)[nH]n2)cc1", "Potency": "inactive"}, {"smiles": "CN(C)c1ccc(/C=C/c2ccnc3cc(Cl)ccc23)cc1", "Potency": "13 µM (active)"}]}]}
